Test results as given in ChEMBL document CHEMBL4513216, “Probing the Open Global Health Chemical Diversity Library for Multistage-Active Starting Points for Next-Generation Antimalarials” (ACS Infect Dis, 2020).
About 2,700 (4%) of roughly 68,000 compounds showed an effect of 50% or more. The entries come from a sample that favours strong results as a whole.

The molecules below were run on Plasmodium berghei (assay: Screen against P. berghei liver stage (PbLuc), transformed with Luciferase, at 2uM). Details: tested at 2 uM.
Type: functional, HepG2
Molecule `CN(C)Cc1nc2c(o1)CN(S(=O)(=O)c1cccs1)C2` has an INHIBITION of -0.45%. For `COC(=O)c1cc(OCC2CCC2)cc(C(=O)N[C@@H]2CCCNC2)c1`, the INHIBITION was -28.09%. For `O=C(NCc1ccccn1)[C@@]12CCO[C@@H]1CCN(c1ncccn1)C2`, the INHIBITION was -20.87%. `CN(C)C1CCN(C(=O)NCc2ccccc2Cn2cncn2)CC1` showed an INHIBITION of 9.05%. Work on `Cn1cnc(S(=O)(=O)NCC2(O)CCc3ccccc32)c1` (configuration not stated) yielded an INHIBITION of 30.34%. In the case of `Cc1noc(C)c1C(=O)NCC(c1ccsc1)N(C)C` (configuration not stated), the INHIBITION was -12.82%. Molecule `Cc1c(C(=O)N2CC(O)C2)nnn1-c1cccc2cnccc12` has an INHIBITION of 50.31%. Work on `c1csc(CN2CCOCC3(CCN(C4CCOCC4)C3)C2)n1` (configuration not stated) yielded an INHIBITION of 2.71%. With `CCc1nc(CC2CN(c3ncnc4sc(C)c(C)c34)CCO2)no1` (configuration not stated) the INHIBITION was -7.81%. `CN(C)C[C@H]1OC[C@@H]2CCN(C(=O)c3cccn3C)C[C@@H]21` was tested, and the INHIBITION was 8.65%. For `COc1ccccc1OCCN1CCC(N2CCNC2=O)CC1`, the INHIBITION was 3.86%. Molecule `COc1cc(CNc2cc(N3CCCC3CO)ncn2)ccn1` (configuration not stated) has an INHIBITION of 21.39%. `CCCc1nc2c(c(C)c(C)n2Cc2ccccn2)c(N)c1CC` showed an INHIBITION of -17.84%. For `CN(Cc1cnn(C)c1)C(=O)C1COc2ccccc2C1` (configuration not stated), the INHIBITION was -11.77%. In the case of `COc1ccc(-c2cn([C@H](CO)CC(C)C)nn2)cn1`, the INHIBITION was 79.9%. `NC(=O)C1CN(C(=O)Nc2ccccc2SC(F)(F)F)CCO1` (configuration not stated) was tested, and the INHIBITION was -20.93%. With `CC(=O)N1CCCN(C(=O)c2cnc(OC(C)C)c(Cl)c2)CC1` the INHIBITION was 31.51%. For `c1cnnc(N2CCCC(NCc3ccc(-n4cncn4)cc3)C2)c1` (configuration not stated), the INHIBITION was 32.79%. `Cc1cc(C)cc(C(=O)NCCCNc2ncccn2)c1` gave an INHIBITION of 29.13%. Work on `CC(C)c1nc(CCn2cncn2)n(-c2ccc3c(c2)OCCO3)n1` yielded an INHIBITION of -39.01%. Molecule `Cc1noc(C)c1CS(=O)(=O)CC(=O)NCCc1cccs1` has an INHIBITION of -49.96%. Molecule `CCc1cc(CNC(=O)N(C2CC2)C(C)c2ccco2)[nH]n1` (configuration not stated) has an INHIBITION of 61.42%. `CCN(Cc1cnn(C)c1)C[C@H]1CC[C@@H](Cc2ccc(OC)nc2)O1` gave an INHIBITION of -6.22%. Molecule `CC(C)c1nc(CSc2nnc(C3CC3)n2CC(N)=O)no1` has an INHIBITION of 53.55%. With `Cc1ncc(CNC2CC(=O)N(CCc3cccc(Cl)c3)C2)n1C` (configuration not stated) the INHIBITION was -15.29%. With `O=C(c1ccc[nH]1)N1CCCC2(CCN(c3ccsc3)C2=O)C1` (configuration not stated) the INHIBITION was 26.92%. Work on `COCCCNC(=O)CN(C)C1CCCN(c2cccnn2)C1` (configuration not stated) yielded an INHIBITION of 64.16%. `Cc1ccc(CN2CCc3nnc(CN4CCCC4=O)n3CC2)o1` showed an INHIBITION of 47.97%. Molecule `CN(Cc1cnc(N)nc1)C(=O)c1coc(COc2cccc(F)c2)n1` has an INHIBITION of 51.31%. In the case of `Cc1cccc(OCCN2CCC(c3ccnn3CCO)CC2)c1`, the INHIBITION was 7.13%. In the case of `c1nc(N2CCCC(Cn3cncn3)C2)c2ccsc2n1` (configuration not stated), the INHIBITION was -1.74%. `C[C@@H]1C[C@H]2CN(C(=O)C3=CCCCC3)C[C@H]2O1` showed an INHIBITION of 28.2%. Work on `CCC(=O)CNC(=O)CCn1nc2ccccn2c1=O` yielded an INHIBITION of -12.95%. Work on `CC(C)NC1CCc2c(ccc(=O)n2CCN2CCOCC2)C1` (configuration not stated) yielded an INHIBITION of -21.78%. `Cc1cccc(CN2CC[C@@H]3[C@@H]2CCN3C(=O)c2cc(C)on2)n1` gave an INHIBITION of 26.01%. For `CCN(CC)C(=O)CN1CCC2(C=Cc3cc(Cl)c(C)cc3O2)CC1`, the INHIBITION was 1.4%. Molecule `CCc1nc(CN2CCN(C(C)c3nc(C4CC4)no3)CC2)no1` (configuration not stated) has an INHIBITION of 13.91%. With `Cc1noc(C)c1-c1cccc(CC2CCN(C(=O)c3cc[nH]n3)C2)n1` (configuration not stated) the INHIBITION was -8.23%. `Cc1cc(C(=O)N(CC(F)(F)F)C2CCOCC2)c(C)o1` showed an INHIBITION of 7.68%. `O=C(Nc1ccc(I)cc1C(=O)NCCN1CCOCC1)c1ccco1` showed an INHIBITION of -54.79%. With `COCCN1CCCC(c2cncc(Oc3ccccc3OC)n2)C1` (configuration not stated) the INHIBITION was 41.56%. For `CS(=O)(=O)N1CCC2(CCCN(CCCc3ccccc3)C2=O)C1` (configuration not stated), the INHIBITION was -57.67%. For `CCCC(=O)N(Cc1ccncc1)C(C)CC` (configuration not stated), the INHIBITION was 52.98%. `CC(C)c1cc(C(=O)NCCCN(C)C)nc(N2CCCC2)n1` was tested, and the INHIBITION was 27.54%. `CCS(=O)(=O)NCc1cccnc1N1CCCC(O)C1` (configuration not stated) was tested, and the INHIBITION was -5.31%. `CC(C)Nc1cc(N2CCC(n3cc(CCO)nn3)CC2)ncn1` was tested, and the INHIBITION was 69.71%. Molecule `O=C(N[C@@H]1CN(Cc2ccccc2)C[C@@H]2CCCO[C@@H]21)C1CC1` has an INHIBITION of 50.9%. `Cc1csc(N2CCN(Cc3nnsc3Cl)CC2C)n1` (configuration not stated) was tested, and the INHIBITION was -39.79%. With `Cc1nc(NC(=O)CN2CCc3c(nc(C(C)C)n3C)C2)sc1C` the INHIBITION was -1.14%. `COc1cccc(-c2noc(C3CCN(Cc4cccs4)C3)n2)c1` (configuration not stated) gave an INHIBITION of 11.1%. With `CC(C)n1cnnc1C1CCCN(S(=O)(=O)CCCF)C1` (configuration not stated) the INHIBITION was -33.29%. `N#Cc1cccc(N2CCC3(CCC(=O)N(CC(N)=O)C3)CC2)n1` showed an INHIBITION of -30.57%. `CCNC(=O)C1CCN(c2nc(-c3ccco3)nc3c2CCNCC3)C1` (configuration not stated) was tested, and the INHIBITION was 40.47%. With `COc1ccnc(N2CCN(Cc3ncc(C(C)(C)C)o3)CC2)n1` the INHIBITION was 2.67%. `COCCn1cc(C(=O)N2CCCC2c2cccc(C)c2)ccc1=O` (configuration not stated) showed an INHIBITION of 9.5%. For `Cn1cccc1C(=O)N[C@H]1CN(Cc2ccoc2)[C@@H]2CCCO[C@H]12`, the INHIBITION was 56.76%. For `Cc1ccc(CN2CC[C@H]3CO[C@H](CN4CCN(C)CC4)[C@H]3C2)o1`, the INHIBITION was 16.78%. For `CCOC(C)c1noc(CN(C)C(=O)c2ccncc2)n1` (configuration not stated), the INHIBITION was 20.14%. With `Cc1cccc2nc(CSCC(=O)Nc3nnc(C(C)C)s3)cc(=O)n12` the INHIBITION was 52.21%. Work on `CNC(=O)c1cc2c(nc1NC(C)C)CCNCC2` yielded an INHIBITION of -9.98%. `CCN1CC2(CC1=O)CN(Cc1ccccn1)CCN(C(C)=O)C2` (configuration not stated) was tested, and the INHIBITION was 28.2%. `COc1cc(NCc2ncc[nH]2)ccc1Br` was tested, and the INHIBITION was 44.23%. For `CCOCc1ccc(CNC(=O)N2CCC(C(N)=O)C2)cc1` (configuration not stated), the INHIBITION was 47.23%. `CN1CCCC1CCNC(=O)c1ccccc1-n1cnc(CN)c1` (configuration not stated) showed an INHIBITION of 22.95%. `CC1CCC(NC(=O)Nc2ccc(CC(=O)N(C)C)cc2)CC1` (configuration not stated) showed an INHIBITION of 35.5%. `CCOc1cccc2c1OCC(C(=O)NS(=O)(=O)c1ccc(Cl)cc1)=C2` was tested, and the INHIBITION was 30.91%. Molecule `Cc1ccc(C(=O)N(Cc2ccccc2F)C2CC2)c(=O)[nH]1` has an INHIBITION of -2.23%. In the case of `Cc1noc(C(C)C)c1C(=O)NCCCN1CCNCC1`, the INHIBITION was 43.16%. Work on `Cc1ccc(CN2CCOCC2)cc1NCc1ccsc1` yielded an INHIBITION of 52.85%. `O=C(NCc1cccnc1)N1CCC2(CC(=O)N(c3ccsc3)C2)C1` (configuration not stated) gave an INHIBITION of 13.92%. In the case of `Cn1ccc2c(C(=O)N3CCC(C(N)=O)CC3)cccc21`, the INHIBITION was 40.31%. `CCC1=NN2C(=N)C(=Cc3cccn3-c3ccc(Cl)cc3)C(=O)N=C2S1` was tested, and the INHIBITION was -3.11%. Work on `CC(NC(=O)c1sccc1C1CC1)c1ccc2c(c1)CC(=O)N2` (configuration not stated) yielded an INHIBITION of 51.14%. In the case of `COCC[C@]1(O)CCN(Cc2nc(C)cs2)C[C@H]1C`, the INHIBITION was -9.15%. `O=c1cc(Cn2ccnc2)nc2n1CCCN(Cc1ccco1)C2` was tested, and the INHIBITION was -0.18%. For `CN(Cc1ccco1)Cc1cncc2c1CCN(S(C)(=O)=O)C2`, the INHIBITION was 51.94%. `CC(C)NC(=O)c1cc(-c2ccc(S(C)(=O)=O)cc2)c2cnn(C)c2n1` was tested, and the INHIBITION was 10.93%. For `COc1cccc(C2CC(=O)Nc3nc(N4CCCCC4)sc32)c1OC` (configuration not stated), the INHIBITION was -18.15%. Molecule `CCCN(C)S(=O)(=O)N1CCCC1c1ccco1` (configuration not stated) has an INHIBITION of -3.57%. For `Cc1ccc(C(CCNCCN(C)C)C2CCOC(C)(C)C2)cc1` (configuration not stated), the INHIBITION was 26.52%. `CC(C)CN1CCc2[nH]cnc2C12CCN(C(=O)c1ccc[nH]1)CC2` showed an INHIBITION of 22.43%. `CN(C)c1cc2c(nn1)CCN(C(=O)c1cc3c(s1)CCOC3)C2` gave an INHIBITION of 56.05%. `Cc1ccnc(N2CCC(OCCN3CCCCC3)C2)n1` (configuration not stated) gave an INHIBITION of 12.29%. `CCc1cc(C(=O)N[C@H]2CN(CCS(C)(=O)=O)C[C@@H]2C2CC2)[nH]n1` showed an INHIBITION of -90.7%. With `O=C(c1ccoc1)N1CCC2(CC1)COC(COc1ccccn1)C2` (configuration not stated) the INHIBITION was 24.51%. In the case of `CC(O)(CNC(=O)NCc1cccc(-n2cncn2)c1)c1ccco1` (configuration not stated), the INHIBITION was -33.81%. `NCc1n[nH]c(=O)n1-c1ccccc1Oc1ccccc1` showed an INHIBITION of 28.73%. For `COc1ccnc(NCc2ccccc2Cn2cccn2)n1`, the INHIBITION was -136.67%. `CS(=O)(=O)N1CCCC(Cc2ccnc(Nc3ccccn3)c2)C1` (configuration not stated) gave an INHIBITION of 3.38%. `CCn1c(C)cc(C(=O)NCc2cccc(S(=O)(=O)NC)c2)c1C` was tested, and the INHIBITION was 62.01%. `CS(=O)(=O)CCCN(CCc1cccc(F)c1)C1CC1` gave an INHIBITION of 7.36%. `CN1CCCN(c2ccc(F)cc2CNC(=O)c2ccsc2)CC1` was tested, and the INHIBITION was 31.05%. With `CCN(CC)c1ncc(CNCC2CCCn3ccnc32)s1` (configuration not stated) the INHIBITION was -6.64%. `CCCc1nc(CNc2ccc(F)c(F)c2)no1` was tested, and the INHIBITION was -48.48%. Work on `COc1ccnc(N2CCN(C(=O)N3CCOCC3)CC2)n1` yielded an INHIBITION of 58.05%. In the case of `Fc1cnc(N2CCC3(CC2)CC(OCc2cccnc2)CO3)nc1` (configuration not stated), the INHIBITION was 11.18%. With `CCc1ccsc1C(=O)N(C)CCc1ccncc1` the INHIBITION was 70.66%. With `COc1ccc(CC(=O)N2Cc3nccn3CC(CN(C)C)C2)cc1` (configuration not stated) the INHIBITION was 35.26%. Molecule `CC(C)c1nccn1Cc1cc(C(=O)NCC(F)(F)F)n[nH]1` has an INHIBITION of -7.52%. With `CNC(=O)CCN(C)CC1(c2ccc(Br)cc2)CC1` the INHIBITION was -43.52%. `CCNc1ncc(C(=O)NCCc2csc(-c3ncccn3)n2)cn1` was tested, and the INHIBITION was 69.79%. `CCCS(=O)(=O)N1CC[C@H]2O[C@@H](c3nc(C)no3)CC[C@H]21` gave an INHIBITION of -71.5%.
